Experimental data as given in the supplement of paper PMC8728848.
The full list was thinned out, with the strongest signals kept by preference.

How the values were obtained:
Experiment in all cases: glycan array binding signal (z-score within array); higher = stronger binding
Man(a1-2)Man(a1-3)Man = details: glycan notation: IUPAC condensed, linker removed
Outline: (§1)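 Negative Z-scores can be read as non-binding. The Z-score is calculated within each array and then averaged across arrays of one protein sequence at different concentrations or buffers and across linkers. Arrays, 3228 in all, were curated from the Consortium for Functional Glycomics database and kept only where the protein sequence was available.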

[1] = system: Man(a1-2)Man(a1-3)[Man(a1-2)Man(a1-6)]Man; details: glycan notation: IUPAC condensed, linker removed
Outline: as §1

[2] = system: Man(a1-3)[Man(a1-6)]Man(a1-6)[Man(a1-3)]Man; details: glycan notation: IUPAC condensed, linker removed
Outline: as §1

[3] = system: Man(a1-3)[Man(a1-6)]Man(b1-4)GlcNAc(b1-4)[Fuc(a1-6)]GlcNAc; details: glycan notation: IUPAC condensed, linker removed
Outline: as §1

[4] = system: Man(a1-2)Man(a1-3)[Man(a1-2)Man(a1-6)]Man(a1-6)[Man(a1-3)[Man(a1-6)]Man(a1-6)]Man(b1-4)GlcNAc(b1-4)GlcNAc; details: glycan notation: IUPAC condensed, linker removed
Outline: as §1

[5] = system: Man(a1-3)[Man(a1-6)]Man(a1-6)[Man(a1-3)]Man(b1-4)GlcNAc(b1-4)GlcNAc; details: glycan notation: IUPAC condensed, linker removed
Outline: as §1

[6] = system: Man(a1-2)Man(a1-3)[Man(a1-2)Man(a1-6)]Man(a1-6)[Man(a1-2)Man(a1-2)Man(a1-3)]Man(b1-4)GlcNAc(b1-4)GlcNAc; details: glycan notation: IUPAC condensed, linker removed
Outline: as §1

[7] = system: Man(a1-3)[Man(a1-6)]Man(a1-6)[Man(a1-2)Man(a1-3)]Man(b1-4)GlcNAc(b1-4)GlcNAc; details: glycan notation: IUPAC condensed, linker removed
Outline: as §1

Kdn(a2-3)Gal(b1-4)GlcNAc = details: glycan notation: IUPAC condensed, linker removed
Outline: as §1

[8] = system: Man(a1-2)Man(a1-2)Man(a1-3)Man; details: glycan notation: IUPAC condensed, linker removed
Outline: as §1

[9] = system: Man(a1-2)Man(a1-6)[Man(a1-3)]Man(a1-6)[Man(a1-2)Man(a1-2)Man(a1-3)]Man; details: glycan notation: IUPAC condensed, linker removed
Outline: as §1

[10] = system: Kdn(a2-3)Gal(b1-4)[Fuc(a1-3)]GlcNAc; details: glycan notation: IUPAC condensed, linker removed
Outline: as §1

[11] = system: Man(a1-2)Man(a1-2)Man(a1-6)[Man(a1-3)]Man; details: glycan notation: IUPAC condensed, linker removed
Outline: as §1

[12] = system: Man(a1-2)Man(a1-3)[Man(a1-2)Man(a1-6)]Man(a1-6)[Man(a1-2)Man(a1-2)Man(a1-3)]Man; details: glycan notation: IUPAC condensed, linker removed
Outline: as §1

[13] = system: Man(a1-2)Man(a1-3)[Man(a1-6)]Man(a1-6)[Man(a1-2)Man(a1-3)]Man(b1-4)GlcNAc(b1-4)GlcNAc; details: glycan notation: IUPAC condensed, linker removed
Outline: as §1

[14] = system: Man(a1-2)Man(a1-6)[Man(a1-3)]Man(a1-6)[Man(a1-2)Man(a1-2)Man(a1-3)]Man(b1-4)GlcNAc(b1-4)GlcNAc; details: glycan notation: IUPAC condensed, linker removed
Outline: as §1

Man(a1-3)[Man(a1-6)]Man = details: glycan notation: IUPAC condensed, linker removed
Outline: as §1

Kdn(a2-6)Gal(b1-4)GlcNAc = details: glycan notation: IUPAC condensed, linker removed
Outline: as §1

[15] = system: Man(a1-2)Man(a1-2)Man(a1-3)[Man(a1-2)Man(a1-6)[Man(a1-3)]Man(a1-6)]Man(b1-4)GlcNAc(b1-4)GlcNAc; details: glycan notation: IUPAC condensed, linker removed; mutation: D138V, E140I
Outline: as §1

[16] = system: Man(a1-2)Man(a1-2)Man(a1-3)[Man(a1-2)Man(a1-3)[Man(a1-2)Man(a1-6)]Man(a1-6)]Man(b1-4)GlcNAc(b1-4)GlcNAc; details: glycan notation: IUPAC condensed, linker removed
Outline: as §1

Chain of Avaren (Actinomycete K97) (chain, as listed by the source): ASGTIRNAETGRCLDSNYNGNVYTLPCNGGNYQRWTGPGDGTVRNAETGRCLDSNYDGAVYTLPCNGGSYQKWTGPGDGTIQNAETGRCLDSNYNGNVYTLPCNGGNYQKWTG
Chain of C3b (Homo sapiens), P01024 (P01024 23-667): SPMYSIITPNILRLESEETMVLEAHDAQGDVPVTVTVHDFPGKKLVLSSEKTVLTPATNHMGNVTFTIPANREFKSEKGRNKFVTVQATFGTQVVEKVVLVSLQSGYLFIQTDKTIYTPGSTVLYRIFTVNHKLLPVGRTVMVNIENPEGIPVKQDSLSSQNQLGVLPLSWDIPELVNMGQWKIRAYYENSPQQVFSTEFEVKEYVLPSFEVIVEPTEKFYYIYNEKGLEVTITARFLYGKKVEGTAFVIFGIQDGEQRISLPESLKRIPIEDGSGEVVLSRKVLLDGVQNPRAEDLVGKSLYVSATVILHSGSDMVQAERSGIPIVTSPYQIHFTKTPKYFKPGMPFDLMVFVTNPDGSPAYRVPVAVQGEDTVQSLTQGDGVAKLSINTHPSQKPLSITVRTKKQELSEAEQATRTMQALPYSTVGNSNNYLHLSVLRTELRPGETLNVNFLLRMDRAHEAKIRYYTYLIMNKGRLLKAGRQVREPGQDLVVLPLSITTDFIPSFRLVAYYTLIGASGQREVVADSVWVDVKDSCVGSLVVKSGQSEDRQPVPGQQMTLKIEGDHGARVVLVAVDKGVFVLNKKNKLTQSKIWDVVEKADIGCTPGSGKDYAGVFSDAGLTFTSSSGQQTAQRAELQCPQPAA
Chain of CHI3L1 (Homo sapiens), P36222 (P36222 whole entry): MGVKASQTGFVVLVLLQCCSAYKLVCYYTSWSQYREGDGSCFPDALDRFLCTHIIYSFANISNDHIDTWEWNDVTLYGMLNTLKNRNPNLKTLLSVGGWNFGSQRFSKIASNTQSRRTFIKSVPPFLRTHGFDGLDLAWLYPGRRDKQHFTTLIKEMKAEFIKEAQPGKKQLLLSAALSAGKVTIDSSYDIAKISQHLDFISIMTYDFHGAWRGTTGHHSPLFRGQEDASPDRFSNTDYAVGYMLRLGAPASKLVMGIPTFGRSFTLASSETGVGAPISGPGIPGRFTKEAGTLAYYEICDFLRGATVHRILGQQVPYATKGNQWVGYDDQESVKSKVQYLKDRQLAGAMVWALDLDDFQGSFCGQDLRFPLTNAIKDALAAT
Chain of 6RG (Lolium perenne), B9U140 (B9U140 entry or part of it): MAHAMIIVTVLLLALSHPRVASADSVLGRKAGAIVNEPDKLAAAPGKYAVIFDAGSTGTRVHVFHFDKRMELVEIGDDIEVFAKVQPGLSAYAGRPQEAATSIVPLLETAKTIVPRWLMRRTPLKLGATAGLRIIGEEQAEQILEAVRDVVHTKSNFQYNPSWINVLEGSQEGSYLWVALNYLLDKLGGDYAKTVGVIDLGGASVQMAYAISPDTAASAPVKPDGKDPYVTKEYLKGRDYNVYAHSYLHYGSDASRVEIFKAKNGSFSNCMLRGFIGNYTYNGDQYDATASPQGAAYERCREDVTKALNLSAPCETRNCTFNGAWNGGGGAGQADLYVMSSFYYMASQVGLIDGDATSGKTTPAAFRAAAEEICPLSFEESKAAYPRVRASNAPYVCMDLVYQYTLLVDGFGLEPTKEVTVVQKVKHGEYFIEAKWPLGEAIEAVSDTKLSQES
Chain of SRLC (Mus musculus), Q8VIF6 (Q8VIF6 other isoform, or with tags, fused parts or gaps): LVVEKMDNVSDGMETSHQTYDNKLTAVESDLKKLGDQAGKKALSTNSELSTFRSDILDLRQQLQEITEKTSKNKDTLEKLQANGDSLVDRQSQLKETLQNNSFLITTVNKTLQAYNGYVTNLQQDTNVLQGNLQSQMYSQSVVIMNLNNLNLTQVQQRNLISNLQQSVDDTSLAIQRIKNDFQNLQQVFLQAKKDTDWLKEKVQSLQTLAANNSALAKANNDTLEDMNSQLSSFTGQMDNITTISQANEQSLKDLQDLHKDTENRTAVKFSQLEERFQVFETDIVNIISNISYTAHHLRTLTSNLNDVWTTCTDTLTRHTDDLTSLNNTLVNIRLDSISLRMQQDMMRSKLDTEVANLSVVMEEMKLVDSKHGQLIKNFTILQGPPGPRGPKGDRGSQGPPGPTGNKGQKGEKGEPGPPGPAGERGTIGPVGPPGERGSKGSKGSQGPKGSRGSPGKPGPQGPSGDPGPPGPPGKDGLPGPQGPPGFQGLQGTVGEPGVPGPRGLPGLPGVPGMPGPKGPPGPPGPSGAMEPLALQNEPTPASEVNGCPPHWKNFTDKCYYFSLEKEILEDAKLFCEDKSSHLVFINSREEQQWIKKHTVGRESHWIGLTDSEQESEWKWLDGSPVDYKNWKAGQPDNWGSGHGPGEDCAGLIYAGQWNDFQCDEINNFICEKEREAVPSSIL
Chain of CHT (Homo sapiens) (chain, as listed by the source): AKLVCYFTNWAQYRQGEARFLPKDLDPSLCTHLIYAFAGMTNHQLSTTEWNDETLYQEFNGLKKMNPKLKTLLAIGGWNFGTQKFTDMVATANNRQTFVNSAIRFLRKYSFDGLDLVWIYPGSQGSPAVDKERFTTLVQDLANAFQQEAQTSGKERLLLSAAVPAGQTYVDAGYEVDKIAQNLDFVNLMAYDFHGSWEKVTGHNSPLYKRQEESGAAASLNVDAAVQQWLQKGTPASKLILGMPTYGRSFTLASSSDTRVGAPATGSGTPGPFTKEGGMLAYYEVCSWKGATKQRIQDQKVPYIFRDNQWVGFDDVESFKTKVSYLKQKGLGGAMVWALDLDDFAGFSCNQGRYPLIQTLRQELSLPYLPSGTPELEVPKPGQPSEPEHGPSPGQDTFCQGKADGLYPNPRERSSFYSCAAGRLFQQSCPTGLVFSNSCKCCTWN
Chain of Aggrecan (Rattus norvegicus), NP_071526 (chain, as listed by the source): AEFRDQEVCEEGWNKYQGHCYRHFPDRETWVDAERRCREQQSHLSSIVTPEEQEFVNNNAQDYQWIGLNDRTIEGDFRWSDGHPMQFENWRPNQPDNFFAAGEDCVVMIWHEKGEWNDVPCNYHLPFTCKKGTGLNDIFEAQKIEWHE
Chain of Neurocan (Homo sapiens), O14594 (O14594 other isoform, or with tags, fused parts or gaps): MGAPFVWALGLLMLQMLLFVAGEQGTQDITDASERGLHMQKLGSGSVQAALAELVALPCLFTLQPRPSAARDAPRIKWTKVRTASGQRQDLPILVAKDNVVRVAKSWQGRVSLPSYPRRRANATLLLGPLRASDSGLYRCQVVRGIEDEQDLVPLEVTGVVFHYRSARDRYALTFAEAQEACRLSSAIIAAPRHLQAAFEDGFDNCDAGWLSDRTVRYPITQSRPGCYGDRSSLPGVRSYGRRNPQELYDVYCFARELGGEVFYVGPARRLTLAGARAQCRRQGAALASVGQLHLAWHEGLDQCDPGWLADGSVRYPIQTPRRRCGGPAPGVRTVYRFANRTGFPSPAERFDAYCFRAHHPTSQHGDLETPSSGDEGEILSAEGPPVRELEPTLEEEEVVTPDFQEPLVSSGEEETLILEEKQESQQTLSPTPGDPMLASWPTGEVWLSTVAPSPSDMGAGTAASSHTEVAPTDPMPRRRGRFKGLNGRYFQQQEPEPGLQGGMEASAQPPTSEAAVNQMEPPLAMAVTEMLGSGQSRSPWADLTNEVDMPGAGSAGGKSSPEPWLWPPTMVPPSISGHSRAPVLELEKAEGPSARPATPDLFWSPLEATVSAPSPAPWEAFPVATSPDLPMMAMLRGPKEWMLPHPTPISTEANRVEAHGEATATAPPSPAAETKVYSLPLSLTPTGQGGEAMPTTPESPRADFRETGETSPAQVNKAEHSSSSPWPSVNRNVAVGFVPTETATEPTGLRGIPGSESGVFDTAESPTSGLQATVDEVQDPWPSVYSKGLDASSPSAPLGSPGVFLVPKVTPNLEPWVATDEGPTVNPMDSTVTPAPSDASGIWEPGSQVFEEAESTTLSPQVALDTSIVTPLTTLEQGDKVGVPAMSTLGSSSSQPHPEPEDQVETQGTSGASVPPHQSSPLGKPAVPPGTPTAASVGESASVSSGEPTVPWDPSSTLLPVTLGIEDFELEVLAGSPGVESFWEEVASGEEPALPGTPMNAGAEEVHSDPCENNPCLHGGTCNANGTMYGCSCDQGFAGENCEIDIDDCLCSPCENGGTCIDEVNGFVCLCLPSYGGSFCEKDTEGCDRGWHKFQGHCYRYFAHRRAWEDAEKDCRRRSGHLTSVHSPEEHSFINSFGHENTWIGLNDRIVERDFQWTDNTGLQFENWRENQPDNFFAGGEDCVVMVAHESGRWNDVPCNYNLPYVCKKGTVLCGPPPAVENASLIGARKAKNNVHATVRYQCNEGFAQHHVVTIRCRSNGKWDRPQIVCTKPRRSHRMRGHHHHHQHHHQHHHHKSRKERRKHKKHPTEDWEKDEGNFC
Chain of PILRb (Mus musculus), Q2YSF2 (Q2YSF2 entry or part of it): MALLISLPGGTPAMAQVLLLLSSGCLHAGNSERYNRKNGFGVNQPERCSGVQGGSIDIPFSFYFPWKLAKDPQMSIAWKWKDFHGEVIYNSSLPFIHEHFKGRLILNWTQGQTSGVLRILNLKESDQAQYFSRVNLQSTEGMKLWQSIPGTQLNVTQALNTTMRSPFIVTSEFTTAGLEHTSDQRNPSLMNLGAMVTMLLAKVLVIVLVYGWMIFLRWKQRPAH
Chain of PILRa (Mus musculus), Q2YSF3 (Q2YSF3 entry or part of it): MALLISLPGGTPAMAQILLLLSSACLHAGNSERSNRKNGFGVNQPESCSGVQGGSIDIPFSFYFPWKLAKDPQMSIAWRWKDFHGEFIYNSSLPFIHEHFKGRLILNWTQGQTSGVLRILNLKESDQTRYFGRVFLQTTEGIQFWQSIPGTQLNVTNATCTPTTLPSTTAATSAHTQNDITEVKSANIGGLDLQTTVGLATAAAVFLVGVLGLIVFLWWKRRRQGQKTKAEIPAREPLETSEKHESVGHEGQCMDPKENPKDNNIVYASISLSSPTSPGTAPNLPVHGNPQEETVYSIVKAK

Siglec-8 (Homo sapiens), Q9NYZ4
glycan array binding signal (z-score) (Man(a1-2)Man(a1-3)Man): -0.003 | glycan array binding signal (z-score) [1]: -0.204 | glycan array binding signal (z-score) [2]: 0.131 | glycan array binding signal (z-score) ([2]; mutation: R125K): -0.227 | glycan array binding signal (z-score) [3]: -0.07

HARE (Homo sapiens), Q8WWQ8
glycan array binding signal (z-score) [4]: 2.39

6RG (Lolium perenne), B9U140
glycan array binding signal (z-score) [1]: -0.266 | glycan array binding signal (z-score) [5]: -0.359

Neurocan (Homo sapiens), O14594
glycan array binding signal (z-score) [1]: -0.053 | glycan array binding signal (z-score) [2]: -0.722

Aggrecan (Rattus norvegicus), NP_071526
glycan array binding signal (z-score) [6]: 0.607 | glycan array binding signal (z-score) [7]: 1.14

C3b (Homo sapiens), P01024
glycan array binding signal (z-score) (Kdn(a2-3)Gal(b1-4)GlcNAc): -0.561 | glycan array binding signal (z-score) [8]: 0.007 | glycan array binding signal (z-score) [9]: -0.764

PILRb (Mus musculus), Q2YSF2
glycan array binding signal (z-score) [10]: 0.391

Avaren (Actinomycete K97)
glycan array binding signal (z-score) [8]: 2.52 | glycan array binding signal (z-score) [11]: 14.7 | glycan array binding signal (z-score) [6]: 1.26 | glycan array binding signal (z-score) [12]: 11.2 | glycan array binding signal (z-score) [1]: 3.5 | glycan array binding signal (z-score) [13]: 1.08 | glycan array binding signal (z-score) [14]: 13.4 | glycan array binding signal (z-score) [9]: 6.02 | glycan array binding signal (z-score) [7]: -0.014 | glycan array binding signal (z-score) [5]: -0.113 | glycan array binding signal (z-score) (Man(a1-3)[Man(a1-6)]Man): -0.106

PILRa (Mus musculus), Q2YSF3
glycan array binding signal (z-score) (Kdn(a2-6)Gal(b1-4)GlcNAc): -0.059

CHI3L1 (Homo sapiens), P36222
glycan array binding signal (z-score) (Kdn(a2-3)Gal(b1-4)GlcNAc): -0.144 | glycan array binding signal (z-score) [10]: 0.381

CHT (Homo sapiens)
glycan array binding signal (z-score) [15]: -0.189 | glycan array binding signal (z-score) (Man(a1-3)[Man(a1-6)]Man; mutation: D138V, E140I): -0.149

SRLC (Mus musculus), Q8VIF6
glycan array binding signal (z-score) [8]: -0.206 | glycan array binding signal (z-score) [16]: -0.241
